Source: PubChem BioAssay (Tox21)
Records with an inconclusive call do not appear. A number with no mark means an inactive call. Active and inactive are the calls of the source. Calls follow the shape of the dose curve; as a rule, active = well fitted cell-killing curve with a large enough effect in the repeat runs; inconclusive = weak or mixed curves, or effect the other way; inactive = flat fitted curve, though single readings scatter.

test: qHTS assay to identify small molecule antagonists of the androgen receptor (AR) signaling pathway using the MDA cell line - cell viability counter screen (AID 743041; also: nearly all actives have a fitted effect of over 45% in size); settings: MDA-kb2 viability, CellTiter-Fluor, 16 h, cells co-treated with R1881 androgen agonist; series mostly up to 70.3 µM
From the text: National Center for Advancing Translational Sciences [NCATS]
NIH Chemical Genomics Center [NCGC]
U.S. Environmental Protection Agency [EPA]
National Institutes of Environmental Health Sciences [NIEHS]
National Toxicology Program [NTP]
U.S. Food and Drug Administration [FDA]
Androgen receptor (AR), a nuclear hormone receptor, plays a critical role in AR-dependent prostate cancer and other androgen related diseases. Endocrine disrupting chemicals (EDCs) and their interactions with steroid hormone receptors like AR may cause disruption of normal endocrine function as well as interfere with metabolic homeostasis, reproduction, developmental and behavioral functions. To identify the compounds that inhibit AR signaling, MDA-kb2 AR-luc cell line (from ATCC, deposited by Wilson et al.) was used to screen the Tox21 10K compound library. MDA-kb2 AR-luc cell line is human breast carcinoma cell line that was stably transfected with a luciferase reporter gene under control of the MMTV promoter containing response elements for both androgen receptor (AR) and glucocorticoid receptor (GR). The cytotoxicity of the Tox21 compound library against the MDA-kb2 AR-luc cell line was tested in parallel by measuring the cell viability using CellTiter-Fluor assay (Promega, Madison, WI) in the same wells.
Tox21 Assay Protocol Summary:
MDA-kb2 AR-luc cells were dispensed at 3,000 cells/4 uL/well of culture medium into white wall/solid-bottom 1536-well plates using a Multidrop Combi (ThermoFisher Scientific, Waltham, MA) dispenser. After the assay plates were incubated at a 37C and 0% CO2 for 5 hr, 23 nL of compounds dissolved in DMSO, positive controls or DMSO only was transferred to the assay plate by a Pintool station (Kalypsys, San Diego, CA), followed by addition of 1 uL of agonist (R1881) in culture medium using a Bioraptr Flying Reagent Dispenser (FRD) workstation (Beckman Coulter, Indianapolis, IN, USA). The plates were incubated at a 37C and 0% CO2 for 16 h. After 15.5 h incubation, 1uL of CellTiter-Fluor reagent (Promega) was added using a Bioraptr FRD to each plate for measuring cytotoxicity. The fluorescence intensity was quantified on a ViewLux plate reader (PerkinElmer, Shelton, CT) following 30 min incubation at 37C and 0% CO2.
% is scaled to controls: 0 for no effect and ±100 for the full control effect.

| Structure (SMILES) | outcome | viability change, negative = cytotoxic |
| --- | --- | --- |
| CC(C)c1ccccc1O | inactive |  |
| C[Si]1(C)N[Si](C)(C)N[Si](C)(C)N1 | inactive |  |
| CC(C)COC(=O)CCCCC(=O)OCC(C)C | inactive |  |
| CNC(=O)C(c1ccccc1)c1ccccc1 | inactive |  |
| O=CO |  | -3.77% [at 8.47 µM] |
| CN[C@@H]1[C@H](O)[C@H](NC)[C@H]2O[C@@]3(O)C(=O)C[C@@H](C)O[C@H]3O[C@@H]2[C@H]1O | inactive |  |
| COc1ccc(OC)c(NC(=O)CC(C)=O)c1 | inactive |  |
| CCCCC[Si](OCC)(OCC)OCC | inactive |  |
| CCCCCC1Nc2cc(C(F)(F)F)c(S(N)(=O)=O)cc2S(=O)(=O)N1 (stereo not given) | inactive |  |
| CCC(=O)OCCC(C)CCC=C(C)C (stereo not given) | inactive |  |
| CCCCC(CC)COC(=O)c1ccccc1 (stereo not given) | inactive |  |
| O=c1[nH]c(=O)c2ccccc2o1 | inactive |  |
| NCCc1ccn[nH]1 | inactive |  |
| CCCOCCOCCOCCO | inactive |  |
| CC(C)COC(=O)CC(C(=O)OCC(C)C)S(=O)(=O)O (stereo not given) | inactive |  |
| O=C1NC2NC(=O)NC2N1 (stereo not given) | inactive |  |
| O=c1cc(O)c(Cl)c[nH]1 | inactive |  |
| O=C1OC(=O)c2ccccc21 | inactive |  |
| C=CCOCC(CO)(COCC=C)COCC=C | inactive |  |
| CC(C)SCc1ccco1 | inactive |  |

| Structure (SMILES) | outcome | viability change, negative = cytotoxic |
| --- | --- | --- |
| CCNC(=O)/C=C/c1cccc(Br)c1 | inactive |  |
| CCCCCCCC/C=C\CCCCCCCC(=O)OC[C@@H](O)[C@H]1OC[C@H](O)[C@H]1O | inactive |  |
| NS(=O)(=O)c1cc2c(cc1Cl)NC(CC1CCCC1)NS2(=O)=O (stereo not given) | inactive |  |
| C=CCOc1cc(Cl)ccc1C(=O)NCCN(CC)CC | inactive |  |
| C=C[Si](C)(C)O[Si](C)(C)C=C | inactive |  |
| C[C@H](CCC(=O)NCC(=O)O)[C@H]1CC[C@H]2[C@@H]3[C@H](O)C[C@@H]4C[C@H](O)CC[C@]4(C)[C@H]3C[C@H](O)[C@]12C | inactive |  |
| CCC(C)N (stereo not given) | inactive |  |
| O=C(COCCOCCOCC(=O)Nc1c(I)cc(I)c(C(=O)O)c1I)Nc1c(I)cc(I)c(C(=O)O)c1I | inactive |  |
| CC(=O)OCCCc1ccccc1 | inactive |  |
| CC(=O)OC(C)c1ccccc1 (stereo not given) | inactive |  |
| CCCCOC(=O)C(=O)OCCCC | inactive |  |
| NS(=O)(=O)c1ccc(Cl)c(S(N)(=O)=O)c1 | inactive |  |
| O=C1CC[C@H](C(=O)N2CCCCC2)N1 | inactive |  |
| SCCSCCS | inactive |  |
| CNCc1ccccc1 | inactive |  |
| CC(C)CCC(=O)CCC(C)C | inactive |  |
| Nc1ccc(/C=C/c2ccc(N)cc2S(=O)(=O)O)c(S(=O)(=O)O)c1 | inactive |  |
| Nc1ccnc(=O)[nH]1 | inactive |  |
| C=CC(C)(O)CC/C=C(\C)CC (stereo not given) | inactive |  |
| C[C@H](CCC(=O)O)[C@H]1CC[C@H]2[C@@H]3[C@H](O)C[C@@H]4C[C@H](O)CC[C@]4(C)[C@H]3C[C@H](O)[C@]12C | inactive |  |
